Screens deposited in PubChem BioAssay by National Center for Advancing Translational Sciences (NCATS).
Many of the other results were omitted from the sample, so hits are more common in it than they were.
Pf Dd2 growth = inhibitors of Plasmodium falciparum Dd2 growth. Potency, µM (doses to about 28.9 µM), for inactives: top-dose activity, negative = inhibition, hits mostly inhibitors. AID 1347417. actives 4.3% (n = 120,000). P. falciparum Dd2 growth, SYBR Green, 72 h; active means well fitted inhibition curve with a large enough effect;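 further: plate controls were DMSO vehicle for no effect and reference drug for full effect; nearly all actives have a fitted effect of over 65% in size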
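Infected erythrocytes (Dd2, 0.3% parasitemia, 2.5% hematocrit final) are added to compound in RPMI-1640/Albumax II medium, grown 72 h at 37C in low oxygen, then lysed with saponin/Triton-X containing SYBR Green and read by fluorescence.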
* marks the source's active call; other numbers are inactive results; i = inactive; [ ] = another dose, or the depositor's remark. Potency means the concentration at half of the fitted maximal effect.

SMILES	Pf Dd2 growth
c1cc2nncn2nc1NC1CCCC1	-5.1%
CCCn1c(C)cnc1CCNC(=O)CCC1CCCC1	2.51µM*
CCOc1cccc2c1Oc1nc(-c3ccccc3)nc(SCC(=O)Nc3ccc(F)cc3)c1C2	7.94µM*
CCC(=O)N1CCc2cc(Br)cc(S(=O)(=O)N3CCCC(C(=O)NCc4ccc(C)cc4)C3)c21 (stereo not given)	i
O=C(NC1CCCCC1)[C@@H]1Cc2nc[nH]c2CN1Cc1ccc(Cl)cc1	12.6µM*
O=C(Cn1c(-c2cccs2)cc2cc(F)ccc21)NCCCN1CCN(c2ccccc2F)CC1	8.91µM*
COc1ccc(OC)c(C2CC(=O)c3c([nH]c(C(=O)OC4CCC(C)CC4)c3C)C2)c1 (stereo not given)	10µM*
CCn1ncc(CN2CCCN(Cc3ccncc3)C(c3ccccc3)CC(=O)NCC2)c1C (stereo not given)	-4.2%
Cc1noc(C)c1C(=O)N1CCC2(CC1)CN(C(=O)N(C)C)Cc1ccccc1O2	-20.5%
O=C1NCN(Cc2ccc(Cl)cc2)C12CCN(Cc1ccccn1)CC2	-15.5%
CNC(=O)c1c(NC(=O)c2ccc(S(=O)(=O)N3CCC(C)CC3)cc2)sc2c1CCC2	-0.4%
COc1ccc2c(c1)CN(Cc1ccccc1)CC[C@H]1COC(=O)N21	-9.8%[44.1 µM]
Cc1nnnn1-c1cccc(-c2nc(Cc3cccs3)nn2CCO)c1	-1.9%
CCC(=O)N1CCC2(CC1)NCCc1c2[nH]c2ccc(OC)cc12	-12.8%
COc1ccccc1CC(=O)N1CC[C@@H]2NC(=O)[C@H]3C[C@H](NC(=O)C4CCC4)CN3C(=O)[C@H]21	16.8%
CC1CCc2c(sc(NC(=O)c3ccccc3)c2C(=O)Nc2ccccc2)C1 (stereo not given)	12.6µM*
CCn1ncc(N2CCCC(CC(=O)N3CCCCC3)C2)cc1=O (stereo not given)	i
COc1ccc(C(=O)N2CCC[C@H]2c2nc(-c3ccc(OC)c(OC)c3)no2)cc1F	-4.1%
COCC(=O)NC1CCC12CCN(S(=O)(=O)c1cn(C)cn1)CC2 (stereo not given)	-24.8%
Cc1nc(CCCNC(=O)c2cc(S(N)(=O)=O)ccc2F)sc1C	12.1%
COc1cc(NC(=O)CN2C(=O)NC3(CCCCC3)C2=O)cc(OC)c1OC	-27.1%
CC(C)n1cc(CN2CCC(C3CCN(S(C)(=O)=O)CC3)C2)cn1 (stereo not given)	5.0%
CS(=O)(=O)c1ccc(-c2cnc([C@@H]3COCCN3Cc3ccccc3O)[nH]2)cc1	i
O=C(NC1CCCCC1)C1CCN(C(=O)N2CC3CC(C2)[C@H]2CCCC(=O)N2C3)CC1 (stereo not given in full)	i
CC(C)c1noc(-c2cn(C3CCN(C(=O)Cc4ccc(F)cc4)C3)nn2)n1 (stereo not given)	200.4%
SMILES	Pf Dd2 growth
COCc1noc([C@@H]2CN(C(=O)c3cc4ccccc4[nH]3)C[C@H]2C(N)=O)n1	i
COc1cccc(-c2cc3c(=O)n(CCNC(=O)COc4cccc(C)c4)ccn3n2)c1	-20.5%
N#Cc1cccc(NC(=O)Cn2cccc2-c2nc(-c3ccccc3)no2)c1	31.4%
COc1ccc2c(CNCc3ccc(C)o3)c(C(=O)O)n(Cc3ccccc3)c2c1	-15.9%
CCOC(=O)c1ccc(NC(=O)c2cn(-c3ccccc3)nc2-c2ccc(Br)cc2)cc1	0.6%
O=C(NCCOc1ccccc1)c1ccc2c(c1)OCCN(c1ccccc1)C2	-12.1%[44.1 µM]
CC(CCc1ccccc1)NC(=O)c1ccc(Cn2ccn3nc4c(c3c2=O)CCCC4)cc1 (stereo not given)	8.91µM*
OCc1ccc(CN[C@H]2[C@H](O)[C@@H](N3CCC(Cc4ccccc4)CC3)[C@@H]3OC[C@H]2O3)o1	i
O=C(c1ccc(F)cc1)N1CCC(c2n[nH]c(=O)n2-c2ccccc2)CC1	18.8%
COc1ccc(-c2nc3ccccc3o2)cc1NC(=O)COc1ccc(C(C)(C)C)cc1	7.94µM*
Cc1cc(-c2cnc3[nH]cc(CC(=O)NCc4cccnc4)c3c2)ccn1	i
Cc1ccc(NC(=O)c2cc(-c3ccc[nH]3)n[nH]2)cc1F	-4.7%
OCc1ccc(CNC2(Cc3cc(COc4ccccc4)on3)COC2)o1	-28.7%[44.1 µM]
CCN(CCCNC(=O)c1cc(Nc2ccccc2OC)nc2ccccc12)c1cccc(C)c1	11.2µM*
N#Cc1c(-c2ccccc2)cc(-c2ccccc2)nc1SCC(=O)Nc1ccc(Cl)cc1	-13.2%
CCN1CCC(CCNC(=O)C2CCCN(C(=O)c3ccccc3)CCC(=O)NCC2)CC1 (stereo not given)	5.9%
CNC(=O)NC[C@H]1CCN(Cc2ccccc2C#N)C[C@H]1N(C)C	i
Cc1cccc(-c2nc(SCCCOc3ccc(Cl)c(C)c3)n3[nH]c(=O)cc3n2)c1	i
COc1ccc(Cl)cc1NC(=O)c1c(NCc2cccs2)sc2c1CCC(C)C2 (stereo not given)	12.6µM*
COCCNC(=O)[C@H]1CN2CC[C@H]1C[C@@H]2Cn1cc(CN(C)C)nn1	36.0%[44.1 µM]
O=C(c1ccc(Cl)nc1)N1CCC(c2nn(Cc3ccccc3)c(=O)[nH]2)CC1	-26.7%
CC(C(=O)NCC1CCOCC1)c1ccccc1 (stereo not given)	14.7%
Cc1cccc(C(=O)Nc2ccc3ncnc(N4CCCCC4)c3c2)c1	i
CCC1CN(Cc2cn(Cc3ccccc3)nc2-c2cc3ccccc3o2)CCO1 (stereo not given)	10µM*
O=C(CC1CCOCC1)Nc1ccccc1	35.4%
SMILES	Pf Dd2 growth
Cc1nc2c(c(-c3ccc(O)cc3)n1)CN(Cc1cccc3ccccc13)CCC2	12.6µM*
CCc1ccccc1NC(=O)Cn1cc(C(=O)c2ccncc2)c(=O)c2cc(C)ccc21	i
COCCN1C(=O)c2ccccc2C(C(=O)Nc2cc(C)ccn2)C12CCCCC2 (stereo not given)	12.6µM*
C[C@@]1(O)CCN(C(=O)c2cccc(F)c2)C[C@H]1N1CCCC1	2.5%[5.79 µM]
COc1cc(C2c3c(-c4ccccc4O)n[nH]c3C(=O)N2CCO)ccc1OCc1ccccc1 (stereo not given)	11.2µM*
CC(=O)N1CCN(C(=O)c2cnc(-c3cccnc3)nc2)CC(O)C1 (stereo not given)	-9.8%
CN(Cc1ccc(-c2ccccc2)cc1)Cc1ccc(C(F)(F)F)cc1	0.1%
O=C(Cc1c[nH]c2ncc(-c3cccc(OC(F)(F)F)c3)cc12)NCc1cccnc1	3.98µM*
O=C(Nc1ccccc1)[C@@H]1C[C@@H](c2ccc(F)cc2)N([S+](=O)([O-])c2cccnc2)C1	9.6%[44.1 µM]
Cc1noc(C)c1-c1cc2cc(C(C)C)oc2c(Nc2ccn(C)n2)n1	-1.6%[44.1 µM]
O=S(=O)(c1cccc(Cl)c1)n1c(/C=C/c2ccccc2Cl)nc2ccccc21	i
CCc1noc(-c2cn(C3CCN(C(=O)c4ccc(C)cc4C)C3)nn2)n1 (stereo not given)	128.4%
COc1ccc(OCCn2c(C(C)Oc3ccccc3)nc3ccccc32)cc1 (stereo not given)	-28.1%
